Data taken from PubChem BioAssay (NCATS).
Records with an inconclusive call do not appear. Activity calls are given as the source filed them. Calls follow the shape of the dose curve; as a rule, active = well fitted curve in the direction sought with a large enough effect; inconclusive = small, poorly fitted or top-dose-only effect, or another doubt; inactive = no such curve, though single readings can be large; an effect the other way counts as inactive or inconclusive.

Assays:
[1] = qHTS for differential inhibitors of proliferation of Plasmodium falciparum line D10 (AID 1877);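 also: parasites grown with compound for 72 h before DNA staining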
[2] = qHTS for differential inhibitors of proliferation of Plasmodium falciparum line Dd2 (AID 1882); also: series mostly up to about 29 µM; nearly all actives have a fitted effect of over 65% in size
Summary of the method: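 Dd2-infected erythrocytes (0.3% parasitemia, 2.5% hematocrit final) incubated with compound 72 h at 37 C, 5% CO2; lysed with saponin/Triton buffer containing SYBR Green I, incubated overnight in the dark, then read by fluorescence (485/535 nm). Normalized to 0.29 uM artemisinin and DMSO.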

[3] = qHTS for differential inhibitors of proliferation of Plasmodium falciparum line W2 (AID 1883);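 also: parasites grown with compound for 72 h before lysis and staining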
[4] = qHTS for differential inhibitors of proliferation of Plasmodium falciparum line HB3 (AID 1886);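 also: parasites grown with compound for 72 h before SYBR Green readout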
[5] = molecular target: Ferritin light chain (Equus caballus) (UniProt P02791); experiment: qHTS Validation Assay for Identification of Novel General Anesthetics (AID 2323); also: series mostly up to about 77 µM
Summary of the method: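 Competitive displacement of profluorescent 1-aminoanthracene (1-AMA, 50% saturated solution in PBS) from 10 uM horse-spleen apoferritin. Compounds incubated 10 min at room temperature; fluorescence read at 380 nm excitation/535 nm emission, normalized to free 1-AMA and complex, fitted with four-parameter Hill equation.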

[6] = molecular target: ATP-dependent DNA helicase Q1 (Homo sapiens) (UniProt P46063); experiment: qHTS Validation Assay for Inhibitors of RecQ-Like Dna Helicase 1 (RECQ1) (AID 2353)
Summary of the method: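 50 nM RECQ1T1 preincubated 15 min with compound in Tris pH 8.0 buffer with MgCl2, DTT, Tween-20 and 2.5 ug/ml poly(dI-dC); started with 200 nM TAMRA/BHQ-2 forked duplex and 2 mM ATP. Unwinding read as fluorescence (525/598 nm), two reads 2 h apart.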

[7] = Validation screen for small molecules that induce DNA re-replication in MCF 10A normal breast cells (AID 463097); also: nearly all actives have a fitted effect of over 60% in size
Summary of the method: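 Readout: Hoechst nuclear fluorescence intensity, 405 ex / 500-530 em, by scanning plate imager; re-replication scored as increase in nuclei with elevated DNA content. Cells exposed to compound 48 hr, 37 C, 5% CO2 beforehand.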

[8] = Quantitative high throughput screen for delayed death inhibitors of the malarial parasite plastid, 96 hour incubation (AID 488745);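 also: luciferase-expressing P. falciparum in erythrocytes at 2% hematocrit and 0.1% parasitemia; series mostly up to about 29 µM; nearly all actives have a fitted effect of over 70% in size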
Summary of the method: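 Infected erythrocytes were added to compound in Albumax-supplemented RPMI 1640 at 0.1% parasitemia and 2% hematocrit (final), incubated 96 h at 37 C under 5% CO2, then luciferase reagent was added and luminescence measured.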

[9] = Quantitative high throughput screen for delayed death inhibitors of the malarial parasite plastid, 48 hour incubation (AID 488752); also: nearly all actives have a fitted effect of over 65% in size
Description: NIH Molecular Libraries Probe Production Network [MLPCN]
NIH Chemical Genomics Center [NCGC]
Assay Provider: David Fidock and Eric Ekland, Columbia University
The goal of this screen is to discover new antimalarial compounds that act by inhibiting the development of the apicoplast in the malarial parasite Plasmodium falciparum. The biochemical processes that make this organelle essential for erythrocytic stage parasites are not well understood. However, antibiotics, such as azithromycin and tetracycline, which target the apicoplast translational machinery, have a potent antimalarial effect.
We have developed a cell-based assay that measures parasite growth based on the expression of an integrated copy of a firefly luciferase reporter. […] Growth inhibition is detected by a decrease in luciferase activity
Four microliters of culture medium (RPMI 1640 with 0.5% w/v Albumax (GIBCO), 24 mM sodium bicarbonate and 10 ug/mL gentamycin) were dispensed by a Multi-drop Combi into white solid 1536-well plates (Grenier) and 23 nL compound was added by a pin tool. […] Two microliters of luciferase detection reagent was added and luminescence was detected by a ViewLux (PerkinElmer) reader

Measured: outcome

ATP-dependent DNA helicase Q1 (Homo sapiens), sequence (P46063 whole entry, looked up): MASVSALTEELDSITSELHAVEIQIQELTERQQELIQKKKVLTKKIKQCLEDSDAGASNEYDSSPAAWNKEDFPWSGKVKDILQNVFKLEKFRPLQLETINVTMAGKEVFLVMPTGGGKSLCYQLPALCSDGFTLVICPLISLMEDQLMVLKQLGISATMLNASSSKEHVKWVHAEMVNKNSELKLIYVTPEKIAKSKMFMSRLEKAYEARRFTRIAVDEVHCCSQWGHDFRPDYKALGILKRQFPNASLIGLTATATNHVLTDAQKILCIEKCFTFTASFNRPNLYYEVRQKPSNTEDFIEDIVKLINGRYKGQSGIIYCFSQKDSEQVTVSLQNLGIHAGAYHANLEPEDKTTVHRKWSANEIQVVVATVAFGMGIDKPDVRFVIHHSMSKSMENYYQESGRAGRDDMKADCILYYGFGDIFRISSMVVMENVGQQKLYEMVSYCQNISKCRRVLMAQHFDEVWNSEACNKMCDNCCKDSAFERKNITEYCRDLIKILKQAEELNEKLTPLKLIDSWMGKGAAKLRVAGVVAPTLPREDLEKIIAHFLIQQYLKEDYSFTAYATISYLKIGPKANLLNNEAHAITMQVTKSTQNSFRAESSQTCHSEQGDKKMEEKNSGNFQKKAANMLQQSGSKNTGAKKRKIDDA
Ferritin light chain (Equus caballus), sequence (P02791 2-175 limits assumed): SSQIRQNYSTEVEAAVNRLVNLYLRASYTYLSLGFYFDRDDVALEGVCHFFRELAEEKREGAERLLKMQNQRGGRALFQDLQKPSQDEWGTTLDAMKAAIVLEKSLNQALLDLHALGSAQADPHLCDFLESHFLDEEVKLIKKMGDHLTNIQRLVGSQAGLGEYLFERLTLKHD

CN1C(C)(C)CCCC1(C)C
inactive: all assays above
